Assay results from PubChem BioAssay (NCI).
This is part of a sample that, as a whole, favours compounds with a hit. Of some 79,000 tested, about 15% had one in any assay. Values without a mark were called inactive. Calls of active or inactive are those of the source. Cut-off read from the data, not from the text of the source: active = growth inhibition above about 70%; inactive = the rest.

How the values were obtained:
[1] = NCI Yeast Anticancer Drug Screen. Data for the rad50 strain (AID 155);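 note: 0% = growth of vehicle-only cultures of the same strain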; conditions: S. cerevisiae rad50 strain growth inhibition, active compounds read high
How it was run: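 Vehicle-treated cultures provide the reference for the growth inhibition reported for compound-exposed, repair-deficient yeast.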

[2] = NCI Yeast Anticancer Drug Screen. Data for the mec2-1 strain (AID 157); conditions: S. cerevisiae mec2-1 strain, active compounds read high
How it was run: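 Strain: mec2-1 (DNA repair/cell cycle alteration). Compound exposure, then growth measured; inhibition expressed relative to vehicle.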

[3] = NCI Yeast Anticancer Drug Screen. Data for the sgs1 mgt1 strain (AID 161);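 note: 0% = growth of cultures given vehicle only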; conditions: S. cerevisiae sgs1 mgt1 strain, active compounds read high
How it was run: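 Read-out: growth inhibition vs vehicle controls. Cells: mutant yeast strain deficient in DNA damage repair.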

[4] = NCI Yeast Anticancer Drug Screen. Data for the cln2 rad14 strain (AID 165);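 note: 0% = growth equal to vehicle treated cultures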; conditions: S. cerevisiae cln2 rad14 strain, active compounds read high
How it was run: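 Compounds are applied to the cln2 rad14 yeast strain, and growth is then compared with that of vehicle-treated cultures to give inhibition.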

[5] = NCI Yeast Anticancer Drug Screen. Data for the bub3 strain (AID 167); conditions: S. cerevisiae bub3 mutant strain, active compounds read high
How it was run: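 Mutant yeast screening strain plus compound; vehicle-treated cultures serve as the 0% inhibition reference.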

[6] = NCI Yeast Anticancer Drug Screen. Data for the mlh1 rad18 strain (AID 175); conditions: S. cerevisiae mlh1 rad18 strain growth inhibition, active compounds read high
How it was run: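 Read-out is yeast growth inhibition, calculated against vehicle-only controls. The compound was applied to a strain engineered with DNA damage repair alterations.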

[7] = at 5.0 µM (retest, dose inferred, filed as 0.5)
[8] = at 50.0 µM (retest, dose inferred, filed as 5.0)

Compound	growth inhibition [1, 7]	growth inhibition [1, 8]	growth inhibition ([1]; at 50.0 µM)	growth inhibition [2, 7]	growth inhibition [2, 8]	growth inhibition ([2]; at 50.0 µM)	growth inhibition [3, 7]	growth inhibition [3, 8]	growth inhibition ([3]; at 50.0 µM)	growth inhibition [4, 7]	growth inhibition [4, 8]	growth inhibition ([4]; at 50.0 µM)	growth inhibition [5, 7]	growth inhibition [5, 8]	growth inhibition ([5]; at 50.0 µM)	growth inhibition [6, 7]	growth inhibition [6, 8]	growth inhibition ([6]; at 50.0 µM)
O=C(c1ccccc1)C1OC1c1ccccc1Cl (configuration not stated)	1%	40%	-13.7%	-4%	21%	-4.4%	7%	54%	-12.7%	4%	23%	-52.2%	3%	61%	-3.7%	12%	78% (active)	-9%
Cc1cc(Cl)c(O)c(-c2cc(-c3cccc([N+](=O)[O-])c3)c3c(N)[nH]c(=S)nc3n2)c1	-6%	46%	28.6%	-6%	23%	23.2%	3%	38%	20.3%	12%	33%	55%	-5%	45%	-6.15%	5%	50%	25.8%
O=C(O)/C=C/c1ccc([N+](=O)[O-])o1	12%	50%	87.4% (active)	5%	38%	80% (active)	9%	67%	90% (active)	-3%	38%	62.4%	4%	42%	76% (active)	11%	81% (active)	93.2% (active)
C[CH2][Ge]([CH2]C)([CH2]C)[O]C(=O)C([O][Ge]([CH2]C)([CH2]C)[CH2]C)c1ccccc1 (configuration not stated)	15%	15%	91.2% (active)	6%	6%	93% (active)	13%	13%	91.3% (active)	15%	15%	89.5% (active)	5%	5%	90.6% (active)	23%	23%	89.5% (active)
c1ccc(CSc2nnc3c4ccccc4c4ccccc4c3n2)cc1	-4%	5%	-22.6%	8%	-22%	-19.7%	5%	5%	-5.3%	-21%	-12%	29.4%	8%	13%	-9.25%	1%	3%	42%
O=Cc1cc(S(=O)(=O)c2ccc(O)c(C=O)c2)ccc1O	12%	22%	98.7% (active)	32%	38%	98.7% (active)	17%	25%	98.8% (active)	23%	25%	97.5% (active)	5%	11%	99% (active)	26%	22%	98.6% (active)
S=C(NCCNC(=S)[S][Sn]([c]1ccccc1)([c]1ccccc1)[c]1ccccc1)[S][Sn]([c]1ccccc1)([c]1ccccc1)[c]1ccccc1	97% (active)	93% (active)	89.8% (active)	98% (active)	96% (active)	90.8% (active)	97% (active)	94% (active)	91.5% (active)	96% (active)	93% (active)	87.9% (active)	98% (active)	94% (active)	90% (active)	98% (active)	91% (active)	89.8% (active)
O=[N+]([O-])c1cc(CN(CCO)CCO)c(O)c2ncccc12	99% (active)	99% (active)	99.1% (active)	98% (active)	100% (active)	94% (active)	96% (active)	100% (active)	99% (active)	97% (active)	99% (active)	91.3% (active)	95% (active)	99% (active)	95.7% (active)	96% (active)	99% (active)	97.2% (active)
Nc1nc(N)c2cc(S(=O)c3ccc4ccccc4c3)ccc2n1 (configuration not stated)	4%	17%	24.2%	29%	64%	79.2% (active)	2%	9%	19.5%	-1%	-18%	-42.4%	-21%	-19%	-13.9%	-4%	3%	13.5%
